Results filed as inconclusive are left out. A number with no mark means an inactive call. The source made the active and inactive calls. Calls come from the whole dose curve; as a rule, active = well fitted inhibition curve with a large enough effect; inconclusive = small, poorly fitted or top-dose-only effect; inactive = flat fitted curve, though single readings scatter.
system: PC26; assay: qHTS profiling for inhibitors of Plasmodium falciparum proliferation (AID 504749); note: nearly all actives have a fitted effect of over 60% in size;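 for activity, negative = inhibition: 0% = DMSO vehicle and full inhibition = artemisinin control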; conditions: P. falciparum in erythrocytes, SYBR Green DNA, 72 h; series mostly up to 28.7 µM; activity, negative = inhibition: at the top concentration
Procedure, shortened: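 SYBR Green fluorescence (ex 485 nm, em 535 nm) reports parasite DNA after 72 h compound exposure of infected red cells at 0.3% parasitemia, 2.5% hematocrit; signal normalized to 0.29 uM artemisinin and vehicle wells.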
Potency is the fitted concentration of half-maximal effect.

Compound	activity, negative = inhibition	Potency
NCCS(=O)(=O)O	-5.75%	
CC(C)Cc1ccc(C(C)C(=O)O)cc1 (stereo unspecified)	1.87%	
NC(=O)OCC(COC(N)=O)c1ccccc1	9.22%	
N[C@@H](Cc1c[nH]c2ccc(O)cc12)C(=O)O	2.94%	
Cc1cnc(C(=O)NCCc2ccc(S(=O)(=O)NC(=O)NC3CCCCC3)cc2)cn1	-4.01%	
CCOC(=O)C(C)(C)Oc1ccc(Cl)cc1	-7.33%	
CS(=O)(=O)Nc1ccc([N+](=O)[O-])cc1Oc1ccccc1	-7.92% [at 12.8 µM]	
CC(C)(C)C(=O)Oc1ccc(S(=O)(=O)Nc2ccccc2C(=O)NCC(=O)O)cc1	2.74%	
C[C@](N)(Cc1ccc(O)c(O)c1)C(=O)O	-3.83%	
Clc1ccc2nsnc2c1NC1=NCCN1	-3.06%	
Cn1cnc2c1c(=O)[nH]c(=O)n2C	-19.1%	
CC(C)C(=O)Nc1ccc([N+](=O)[O-])c(C(F)(F)F)c1	-1.2%	
COc1ccccc1OCC(O)CN1CCN(CC(=O)Nc2c(C)cccc2C)CC1 (stereo unspecified)	-16%	
COc1ccc2[nH]cc(CCNC(C)=O)c2c1	3.03%	
Cn1c(=O)c2c(ncn2C)n(C)c1=O	0.253%	
COC(=O)Nc1nc2ccc(C(=O)c3cccs3)cc2[nH]1	-1.5%	
Clc1ccccc1C(c1ccccc1)(c1ccccc1)n1ccnc1		572 nM (active)
Nc1nc2c(ncn2COC(CO)CO)c(=O)[nH]1	-3.43% [at 12.8 µM]	

Compound	activity, negative = inhibition	Potency
NCCCCCC(=O)O	0.289% [at 12.8 µM]	
CC12CC3CC(C)(C1)CC(N)(C3)C2	-4.78%	
Cc1cc(C(C)(C)C)c(O)c(C)c1CC1=NCCN1	-0.964%	
Nc1nnc(-c2cccc(Cl)c2Cl)c(N)n1	-0.993%	
CCOC(=O)c1ncn2c1CN(C)C(=O)c1cc(F)ccc1-2	11.1%	
CN(C)c1nc(N(C)C)nc(N(C)C)n1	-4.96% [at 12.8 µM]	
NS(=O)(=O)c1cc2c(cc1Cl)NCNS2(=O)=O	2.73%	
CN1CCN2c3ccccc3Cc3ccccc3C2C1 (stereo unspecified)	9.09%	
Cc1cn([C@H]2C[C@H](N=[N+]=[N-])[C@@H](CO)O2)c(=O)[nH]c1=O	-2.63%	
CC[N+](CC)(CC)CCOc1cccc(OCC[N+](CC)(CC)CC)c1OCC[N+](CC)(CC)CC	-0.844%	
Cc1ccc(C(=O)Nc2ccc(S(=O)(=O)O)c3cc(S(=O)(=O)O)cc(S(=O)(=O)O)c23)cc1NC(=O)c1cccc(NC(=O)Nc2cccc(C(=O)Nc3cc(C(=O)Nc4ccc(S(=O)(=O)O)c5cc(S(=O)(=O)O)cc(S(=O)(=O)O)c45)ccc3C)c2)c1	-2.12%	
NC(=O)NO	-5.83%	
CN1C(C(=O)Nc2ccccn2)=C(O)c2ccccc2S1(=O)=O	-5.01% [at 12.8 µM]	
COc1cc2c(c(OC)c1OC)-c1ccc(OC)c(=O)cc1[C@@H](NC(C)=O)CC2	-8.08%	
Cc1cn([C@H]2C=C[C@@H](CO)O2)c(=O)[nH]c1=O	2.8%	
CS(=O)(=O)CCNCc1ccc(-c2ccc3ncnc(Nc4ccc(OCc5cccc(F)c5)c(Cl)c4)c3c2)o1	10.9%	
CCCNCC(O)COc1ccccc1C(=O)CCc1ccccc1 (stereo unspecified)		1690 nM (active)
CC(=O)OCC(CCn1cnc2cnc(N)nc21)COC(C)=O	-0.0233%	

Source: PubChem BioAssay (NCATS)
